Structures are written as SMILES. Results filed as inconclusive are left out. Active and inactive are the calls of the source. Calls come from the whole dose curve; as a rule, active = well fitted activation curve with a large enough effect in the signal ratio in the repeat runs (not every such curve was filed as active); inconclusive = weak or mixed curves, or effect the other way; inactive = no such curve, though single readings can be large or run the other way; the % refers to the signal ratio.
% is set by controls: 0 for no effect and ±100 for the full control effect.

For the experiment, the target named is Peroxisome proliferator-activated receptor gamma (Homo sapiens) (UniProt P37231). Briefly: qHTS assay to identify small molecule agonists of the peroxisome proliferator-activated receptor gamma (PPARg) signaling pathway (AID 743094). The following applies: HEK293H PPARg-UAS-bla, beta-lactamase FRET ratio, 17 h; series mostly up to 57 µM. The source says: U.S. Tox21 Program National Center for Advancing Translational Sciences [NCATS] NIH Chemical Genomics Center [NCGC] U.S. Environmental Protection Agency [EPA] National Institutes of Environmental Health Sciences [NIEHS] National Toxicology Program [NTP] U.S. Food and Drug Administration [FDA] Tox21 Assay Overview: The peroxisome proliferator-activated receptors (PPARs) are lipid-activated transcription factors of the nuclear receptor superfamily with three distinct subtypes namely PPAR alpha, PPAR delta (also called PPAR beta) and PPAR gamma (PPARg). All these subtypes heterodimerize with Retinoid X receptor (RXR) and these heterodimers regulate transcription of various genes. PPAR-gamma receptor (glitazone receptor) is involved in the regulation of glucose and lipid metabolism. To identify the compounds that activate PPAR-gamma signaling, GeneBLAzer PPAR gamma UAS-bla HEK293H cell line (Invitrogen, Carlsbad, CA, USA) containing a beta-lactamase reporter gene under control of the control of an upstream activator sequence (UAS) stably integrated into HEK293H cells was used to screen Tox21 compound library.
Chain of Peroxisome proliferator-activated receptor gamma (Homo sapiens) (P37231 whole entry, looked up): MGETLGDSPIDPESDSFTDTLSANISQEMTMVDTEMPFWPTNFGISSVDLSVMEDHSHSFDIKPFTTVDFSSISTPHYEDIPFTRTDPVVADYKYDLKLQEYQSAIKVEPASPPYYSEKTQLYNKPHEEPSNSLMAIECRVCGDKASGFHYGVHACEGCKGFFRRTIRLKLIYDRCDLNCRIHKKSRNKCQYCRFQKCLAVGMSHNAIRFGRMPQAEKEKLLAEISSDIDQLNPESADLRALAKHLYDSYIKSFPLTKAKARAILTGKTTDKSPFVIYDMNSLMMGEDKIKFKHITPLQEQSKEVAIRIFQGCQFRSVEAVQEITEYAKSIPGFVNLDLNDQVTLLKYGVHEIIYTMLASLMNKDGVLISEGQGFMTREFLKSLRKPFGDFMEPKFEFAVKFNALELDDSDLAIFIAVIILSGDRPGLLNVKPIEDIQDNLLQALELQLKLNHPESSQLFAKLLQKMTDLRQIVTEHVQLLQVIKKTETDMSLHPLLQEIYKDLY
Tox21 Assay Protocol Summary: PPARg-bla cells were dispensed at 3000 cells/6uL/well in 1536-well black wall/clear bottom plates using a Multidrop Combi (Thermo Fisher Scientific, Waltham, MA) dispenser. After the assay plates were incubated at 37C and 5% CO2 for 5 h, 23 nL of compounds dissolved in DMSO, positive controls or DMSO only was transferred to the assay plate by a Pintool station (Kalypsys, San Diego, CA). The assay plates were incubated at 37C for 17 h. After 1 uL of LiveBLAzerTM B/G FRET substrate was added using a Bioraptr Flying Reagent Dispenser (FRD) workstation (Beckman Coulter, Indianapolis, IN, USA), the plates were incubated at room temperature for 1 h, and fluorescence intensity was measured by an Envision plate reader (PerkinElmer, Shelton, CT).
For orientation: Quantitative high-throughput screening tests each substance at several concentrations.
With `CC(C)=CCCC(C)CC(=O)O` (stereo not given), the result was inactive.

Consider `CCCCCCCCCCCCCCCCC`, for which the result was inactive.

Regarding `COc1ccc2c(c1)c(CC(=O)OCC(=O)O)c(C)n2C(=O)c1ccc(Cl)cc1`, the result was inactive.

As for `Cc1c(NC(C)C)c(=O)n(-c2ccccc2)n1C`, the result was inactive.

On to `CCO[Si](CCC1CCC2OC2C1)(OCC)OCC` (stereo not given), for which the result was inactive.

For the compound `O=[N+]([O-])c1ccc(F)cc1F`, the result was inactive.

For `C=C[Si](OC(=C)C)(OC(=C)C)OC(=C)C`, the outcome was inactive.

For `O=C(CCCN1CCN(c2ccccn2)CC1)c1ccc(F)cc1`, the outcome was inactive.

On to `O=C(O)CNC(=O)c1ccc([N+](=O)[O-])cc1`, for which the outcome was inactive.

Regarding `O=C(O)CCCc1ccccc1`, the outcome was inactive.

As for `CCOC(C)(C)C`, the result was inactive.

On to `CN(C)CCCNCCCN(C)C`, for which the result was inactive.

On to `COCCc1ccc(OCC(O)CNC(C)C)cc1` (stereo not given), for which the outcome was inactive.

Regarding `CCn1ccnc1CC1COc2ccccc2O1` (stereo not given), the result was inactive.

In the case of `CC(C[N+](C)(C)C)OC(N)=O` (stereo not given), the outcome was inactive.

As for `CC(C)(C)c1ccc(O)c(O)c1`, the result was inactive.

As to `CC(C)NC(=O)NC(C)C`, the result was inactive.

With `CCCCCCCCCCCCN(CCCCCCCCCCCC)CCCCCCCCCCCC`, the outcome was inactive.

On to `C[N+](C)(C)CCCCCC[N+](C)(C)C`, for which the outcome was inactive.

`O=S(O)CO`: the result was inactive.

As for `COC(=O)c1c(Cl)c(Cl)c(C(=O)OC)c(Cl)c1Cl`, the outcome was inactive.

On to `OCCOc1ccc(OCCO)cc1`, for which the result was inactive.

With `COC(=O)[C@@H](N)Cc1ccc(O)c(O)c1`, the result was inactive.

Consider `C=C(C)CS(=O)(=O)O`, for which the outcome was inactive.

Take `C[C@H](NC(CCc1ccccc1)C(=O)O)C(=O)N1CCC[C@H]1C(=O)O` (stereo not given in full): the outcome was inactive.

`C=C(C)C(=O)OCCCCCCCC(C)C`: the result was inactive.

With `CCOC(=O)[C@H](CCc1ccccc1)N[C@@H](C)C(=O)N1[C@H](C(=O)O)C[C@@H]2CCC[C@@H]21`, the outcome was inactive.

Turning to `CC(C)(C)NCCNC(C)(C)C`, the result was inactive.

Take `OCCCC1CCCCC1`: the result was inactive.

As to `c1ccc(CC2=NCCN2)cc1`, the outcome was inactive.

In the case of `CCN(CC)CCOCCOC(=O)C1(c2ccccc2)CCCC1`, the result was inactive.

Take `CO[Si](CCCOCC1CO1)(OC)OC` (stereo not given): the result was inactive.

With `O=C1NC(=O)[C@@]2(CCOc3ccc(F)cc32)N1`, the outcome was inactive.

As for `CCCCOCCOCCOCCCC`, the outcome was inactive.

As for `CCCN(CCC)CCc1cccc2c1CC(=O)N2`, the result was inactive.

On to `CCCN1CCCC[C@H]1C(=O)Nc1c(C)cccc1C`, for which the outcome was inactive.

Take `NS(=O)(=O)c1ccccc1Cl`: the outcome was inactive.

As to `CCCCCCCCCCCCCC=O`, the activation was -7.22% [at 7.08 µM] (inactive).

Turning to `CC(=O)CC(C)(C)C1CCCCC1`, the result was inactive.

Turning to `O=Cc1cccc([N+](=O)[O-])c1`, the result was inactive.

The record behind these values is PubChem BioAssay (Tox21).
